IL-1B inflam inh = inflammasome signaling inhibition, IL-1 beta readout; activity change, % at 57.5 µM; AID 743279; 4.7% of 360,000 active; THP-1 LPS/ATP IL-1B secretion, AlphaLISA, 16 h; active compounds read low; in the data active = activity change below about -50%; inconclusive = mostly about -30% to -49%
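THP-1 cells pretreated 1 hr with compounds (up to 57.5 uM final), then stimulated with LPS (250 ng/mL final) plus ATP (1.25 mM final); secreted IL-1B measured by AlphaLISA after 16 hr, decreased signal indicating inhibition.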
DT40 TDP1 no CPT = qHTS for Inhibitors of human tyrosyl-DNA phosphodiesterase 1 (TDP1): qHTS in cells in absence of CPT | DT40 Tdp1-/- hTDP1 cells, no CPT, ATP luminescence, 48 h | 15% of 420,000 active | Potency, µM (top dose mostly 46.2 µM), for the others: top-dose activity change, negative = growth inhibition, most hits filed as inhibitors; also: potency is read from the fitted curve at half-maximal effect; nearly all actives have a fitted effect of over 55% in size
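Growth of hTDP1-complemented DT40 Tdp1-knockout cells is measured by ATP luminescence after at least 48 hr compound exposure at 37 °C, with DMSO substituting for the 20 nM CPT used in the parallel screen.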
ELG1 DNA repair = ELG1-dependent DNA repair inhibition; HEK293T ELG1-luciferase reporter, luminescence, 16 h; DNA damage induced by 5-fluorouridine; Potency, µM (highest dose often 46.1 µM), without a hit: top-dose activity change, negative = inhibition, actives largely listed as inhibitors; 2.3% of 330,000 active; AID 504467; also: potency is read from the fitted curve at half-maximal effect; nearly all actives have a fitted effect of over 55% in size
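5-Fluorouridine DNA damage + compound/DMSO, 2,000 cells/well, 16 h, 37 °C/5% CO2. ONE-Glo, 30 min RT, luminescence. Readout = decrease in reporter signal.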
HT1080-NT tox = kills 2HG-producing HT-1080-NT fibrosarcoma cells; HT-1080-NT fibrosarcoma viability, CellTiter-Glo ATP luminescence, 48 h; Potency, µM (doses to about 46.1 µM), without a hit: top-dose activity, negative = less viability, most hits filed as cytotoxic; 1.6% of 360,000 active;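 also: NT is the 2HG producing partner of a matched IDH1 knockdown line; potency is read from the fitted curve at half-maximal effect; 0% = DMSO-treated cells and -100% = media-only wells without cells; nearly all actives have a fitted effect of over 55% in size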
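Viability of the 2HG-overproducing fibrosarcoma line after 48 hours of compound exposure at 37 degrees C was determined by luminescence with CellTiter-Glo, and concentration-effect curves were then fitted and categorized.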
DT40 TDP1 CPT = growth inhibition of DT40 Tdp1-/-;hTDP1 cells with camptothecin (screen for TDP1 inhibitors); AID 686979; chicken DT40 Tdp1-/-;hTDP1 cells + 20 nM CPT, ATP luminescence, 48 h; 12% of 420,000 active; Potency, µM (series often up to 46.2 µM), for inactives: at the top dose activity change, negative = growth inhibition, most hits filed as inhibitors; also: potency is read from the fitted curve at half-maximal effect; nearly all actives have a fitted effect of over 55% in size
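Cell growth measured by CellTiter-Glo luminescence after a minimum 48 h, 37 C compound exposure with 20 nM CPT in Tdp1-knockout DT40 cells stably expressing hTDP1, seeded 400/well; qHTS titration format.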
HT1080 IDH1KD tx = HT-1080 IDH1 knockdown cell toxicity (counter line); HT-1080 IDH1 knockdown viability, ATP luminescence, 48 h; AID 686971; Potency, µM (top dose mostly 46.1 µM), without a hit: at the top dose activity, negative = toxicity, actives largely listed as cytotoxic; 2% of 360,000 active;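 also: potency is read from the fitted curve at half-maximal effect; 0% = DMSO wells and -100% = cell-free medium wells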
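Assay cells: HT-1080 with IDH1 knockdown, 750 per well, RPMI/5% FBS. Exposure: 48 h at 37 °C following 2 h pre-incubation. Read: CellTiter-Glo luminescence; fitted concentration-response, curve class assigned.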
* = called active by the depositor; i = inactive; ? = inconclusive; / = no result given. Only some compounds are listed: those with a hit (about 19% of all), similar ones and a draw of the others. Unless noted, calls follow the shape of the dose curve; as a rule, active = well fitted curve in the direction sought with a large enough effect; inconclusive = small, poorly fitted or top-dose-only effect, or another doubt; inactive = no such curve, though single readings can be large; an effect the other way counts as inactive or inconclusive. Unless noted, % is scaled to controls: 0 for no effect and ±100 for the full control effect.

SMILES	IL-1B inflam inh	DT40 TDP1 no CPT	ELG1 DNA repair	HT1080-NT tox	DT40 TDP1 CPT	HT1080 IDH1KD tx
Cc1nn(-c2cc(C)c3ccccc3n2)c2c1CCC2	-3.8	23.1µM*	22.8%	23.0%	?	14.6%
Cc1cccc(N2CCN(C(=O)C3CCC(CNS(=O)(=O)c4cccs4)CC3)CC2)c1C (stereo unspecified)	-17.7	13µM*	9.2µM*	-19.2%	?	?
CCOc1cc(C(=O)NCCc2csc(-c3ccc(C)cc3)n2)cc(OCC)c1OCC	/	16.4µM*	/	/	?	/
COc1ccccc1N(Cc1cc(=O)[nH]c2ccccc12)C(=O)c1ccc([N+](=O)[O-])cc1	7.4	11.6µM*	0.0%	16.4%	20.6µM*	16.2%
O=C(C1CCCCC1)N(CCN1CCN(c2ccccc2CO)CC1)c1ccccn1	/	10.3µM*	/	/	?	/
CCC1=C(OC(=O)N(CC)CC)N2C(=O)OC(=NCCc3c[nH]c4ccccc34)[C@]2(Cc2ccccc2)[C@H]2C1=CC[C@H]1C(=O)N(CC(=O)OC)C(=O)[C@H]12	?	?	-0.9%	-8.3%	?	-5.6%
O=C(CSc1nc2ccccc2n1Cc1c(F)cccc1Cl)N1CCN(c2ccc(F)cc2)CC1	/	-26.7%	/	/	-1.4%	/
COc1cc(C(=O)Nc2cc3c4c(c2)CC(=O)N4CCC3)cc(OC)c1OC	-5.0	-4.9%	17.4%	-0.8%	3.7%	-16.6%
CN(Cc1cn[nH]c1-c1cc2ccccc2o1)CC1CCOCC1	-13.7	-4.0%	1.8%	-0.6%	-3.4%	-5.2%
Cc1cc(C(=O)OCC(=O)NC2CCCCC2C)c2ccccc2n1 (stereo unspecified)	0.0	-1.4%	0.0%	1.0%	-18.4%	-1.5%
CCC(C)[C@H](NS(=O)(=O)c1ccc(F)cc1Br)C(=O)OC (stereo partly specified)	37.7	-11.3%	/	12.3%	-11.1%	10.5%
Cc1ccc(Cn2nc(C)c(NC(=O)c3cc(-c4ccco4)on3)c2C)cc1	7.8	?	?	-2.0%	?	?
CCOc1ccccc1NC(=O)N1CCN(S(=O)(=O)c2ccc3c(ccn3C)c2)CC1	/	-27.2%	/	/	-15.9%	/
O=C(CSc1ncnc2c1cnn2CCc1ccccc1)Nc1cccc(C(F)(F)F)c1	-12.7	23.1µM*	?	?	?	?
Cn1cc(S(=O)(=O)Nc2ccc3c(c2)OCCO3)cn1	26.7	4.6%	?	9.7%	1.1%	27.8%
CCOC(=O)N1CCN(C(=O)c2ccc(S(=O)(=O)Nc3ccc(C)cc3)cc2)CC1	37.3	10.3µM*	?	-0.2%	9.2µM*	-13.6%
CCCCC[C@H](C)N1C[C@@H](COCc2ccccc2)Oc2cc(N3CC[C@@H](O)C3)ccc2S1(=O)=O	4.8	?	/	?	?	?
CC(Cn1cncn1)NC(=O)c1cc(COc2cccc(C(F)(F)F)c2)on1 (stereo unspecified)	-0.5	-17.3%	6.7%	2.0%	-21.2%	12.6%
COc1ccccc1NC(=O)COC(=O)c1c(C)nn(-c2ccccc2)c1C	?	18.4µM*	13.3%	-1.8%	18.4µM*	-16.5%
Cc1nc(C)c(C(=O)N2CCCC(C(=O)c3cc(F)ccc3F)C2)s1 (stereo unspecified)	i	?	-9.6%	-1.1%	-29.5%	0.7%
CCOC(=O)C1(Cc2cccc(OC)c2)CCCN(C(=O)CCc2cccnc2)C1 (stereo unspecified)	-9.8	-6.7%	?	-0.4%	-3.8%	-1.2%
O=C(c1cc(COc2cccc(C(F)(F)F)c2)on1)N1CCC(Oc2cccnc2)CC1	-15.0	11.6µM*	?	-3.4%	14.6µM*	-16.1%
CCCCN(C)C(=O)C1CCN(Cc2ccc(OCc3ccccc3)cc2)CC1	?	16.4µM*	-29.9%	?	?	?
